Data from PubChem BioAssay (EPA / NIEHS).
Active and inactive are the calls of the source. The calls were made as follows: active = hit-call score of the fitted dose curve at least 0.9, where 1 is the maximum; inactive = score below 0.9.

Experiment: BSK_3C_Vis: BioMAP Diversity Plus: 3C Assay for Morphology Visualization (AID 2283025);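 also: fitted both ways so gain or loss versus DMSO counts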
Details: primary human endothelial cells (HUVEC)
Description: BSK_3C is a cell-based, multiplexed-readout assay that uses umbilical vein endothelium, a human vascular primary cell, with measurements taken at 24 hours after chemical dosing in a 96-well plate.BSK_3C_Vis is an assay component measured in the BSK_3C assay. It measures NA related to cell morphology using light microscopy technology.Data from the assay component BSK_3C_Vis was analyzed into 1 assay endpoint. This assay endpoint, BSK_3C_Vis, was analyzed with bidirectional fitting relative to DMSO as the negative control and baseline of activity. Using a type of morphology reporter, gain or loss-of-signal activity can be used to understand changes in the background control. Furthermore, this assay endpoint can be referred to as a secondary readout, because this assay has produced multiple assay endpoints where this one serves a background control function. To generalize the intended target to other relatable targets, this assay endpoint is annotated to the cell morphology intended target family, where the subfamily is cell conformation.
The levels of cell surface (or secreted, indicated by the prefix "s") biomarker endpoints were measured by ELISA. Overt cytotoxicity to cells in confluent adherent cultures (all systems other than the BT system) was assessed by measuring total protein levels using sulforhodamine B (SRB) staining in parallel cultures at the time of biomarker measurements, indicated as SRB endpoints. For proliferation assays for adherent cell types, individual cell types are cultured at sub-confluence and relative cell numbers quantified by SRB staining at time points optimized for each system (48 h: 3C and CASM3C systems; 72 h: BT and HDF3CGF systems; 96 h: SAg system). SRB was performed by staining cells with 0.1% SRB after fixation with 10% TCA and reading wells at 560 nm.Viability and proliferation of PBMC (T cells) was quantified by Alamar Blue reduction for the SAg and BT systems. For PBMC viability (referred to as PBMC Cytotoxicity within the assay endpoint names), cells were plated (75,000/well in a 96-well plate) and then chemical samples added for 1 h before addition of activators, SEB and TSST-1 (20 ng/mL final concentration each). Cells were incubated for 90 h. Then, Alamar Blue (20 uL/well) (Invitrogen, Cat DAL1100) was added for 6 h, and the plates were read with a fluorescence microplate reader at 546/580 nm (excitation/emission). For PBMC proliferation, cells were plated and activated as above but incubated for only 16 h prior to addition of Alamar Blue. Plates were read after 6 h.

| SMILES | outcome | AC50 |
| --- | --- | --- |
| CC1(C)[C@H](C(=O)O[C@H](C#N)c2cccc(Oc3ccccc3)c2)[C@@H]1/C=C(\Cl)C(F)(F)F | inactive | – |
| Clc1cccc(Cl)c1Cl | inactive | – |
| O=[N+]([O-])c1ccc(Nc2ccccc2)cc1 | inactive | – |
| CCCCN(CCCC)C(=S)[S-].CCCCN(CCCC)C(=S)[S-].[Ni+2] | inactive | – |
| Cc1cc(C)cc(C)c1 | inactive | – |
| Cc1cc(Cl)ccc1N | inactive | – |
| CCCCCCCCCCCCN(C)C | inactive | – |
| CC(C=O)Cc1ccc2c(c1)OCO2 (stereo not given) | inactive | – |
| Oc1cc(Cl)c(Cl)cc1Cl | – | 39 µM (active) |
| Oc1cccc(-c2ccccc2)c1 | – | 38.9 µM (active) |
| O=S(=O)(C(Cl)(Cl)Cl)C(Cl)(Cl)Cl | – | 4.25 µM (active) |
| O=C1C=CC(=O)c2ccccc21 | – | 4.06 µM (active) |
| c1ccc(-c2cccc(-c3ccccc3)c2)cc1 | – | 13 µM (active) |
| Oc1ccc(Cc2ccc(O)cc2)cc1 | inactive | – |
| O=S(=O)(c1ccc(Cl)cc1)c1cc(Cl)c(Cl)cc1Cl | – | 13.6 µM (active) |
| O=C(O)C1(c2ccc3c(c2)OC[C@H](Cc2ccc(-c4ccccc4)cc2)[C@H]3O)CCCC1 | inactive | – |
| COc1ccccc1N | inactive | – |
| Nc1c(Oc2ccccc2)cc(O)c2c1C(=O)c1ccccc1C2=O | inactive | – |
| Cc1cc(C(C)(C)c2ccc(O)c(C)c2)ccc1O | – | 18.7 µM (active) |
| Clc1cccc(Cl)c1 | inactive | – |

| SMILES | outcome | AC50 |
| --- | --- | --- |
| CCOC(=O)C(SP(=S)(OC)OC)c1ccccc1 (stereo not given) | – | 37.5 µM (active) |
| Cc1ccccc1OP(=O)(Oc1ccccc1C)Oc1ccccc1C | – | 12.5 µM (active) |
| CCOC(=O)CC(=O)CCl | inactive | – |
| CCOP(=O)(OCC)OC(=CCl)c1ccc(Cl)cc1Cl | – | 37.4 µM (active) |
| CC(C)(COCC1CO1)COCC1CO1 (stereo not given) | inactive | – |
| Oc1c(Br)cc(Br)cc1Br | inactive | – |
| OC(Cc1ccccc1Cl)(Cn1[nH]cnc1=S)C1(Cl)CC1 (stereo not given) | inactive | – |
| C=CC(Cl)CCl (stereo not given) | inactive | – |
| CC(C)(C)c1cc([N+](=O)[O-])cc(C(C)(C)C)c1O | inactive | – |
| CCOP(=S)(OCC)OP(=S)(OCC)OCC | – | 37.5 µM (active) |
| Cc1ccc(OP(=O)(Oc2ccc(C)cc2C)Oc2ccc(C)cc2C)c(C)c1 | inactive | – |
| NC(=O)CCl | inactive | – |
| Cc1c([N+](=O)[O-])c(C)c([N+](=O)[O-])c(C(C)(C)C)c1[N+](=O)[O-] | – | 37.4 µM (active) |
| CCOP(=S)(OCC)SCS(=O)(=O)C(C)(C)C | inactive | – |
| CCN(CC)C(=O)C(Cl)=C(C)OP(=O)(OC)OC | inactive | – |
| COCC(=O)N(c1c(C)cccc1C)[C@H](C)C(=O)OC | inactive | – |
| CC(C)(C)c1ccccc1O | inactive | – |
| Oc1c(Cl)cc(Cl)cc1Cl | inactive | – |
| O=c1oc2ccccc2c(O)c1C(CC(O)c1ccc(-c2ccc(Br)cc2)cc1)c1ccccc1 (stereo not given) | – | 12.6 µM (active) |
| Cc1ccc2nc3sc(=O)sc3nc2c1 | – | 9.8 µM (active) |
